These results are taken from the supplement of paper PMC12669797.

In one assay the test system is ES2. The assay can be described thus: cell viability relative to DMSO control (MTS) (fraction of DMSO control); higher = more viable cells / less growth inhibition. Conditions: 10 µM; 48 h. An outline of the steps:
(§1)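 TOV-21G and ES2 clear cell carcinoma cells were seeded at 5000 cells per well in 96-well plates and grown for 24 h. Cells then received a 367-compound […] library at 10 µM final concentration, with DMSO in control wells. After 48 h, viability was read by MTS assay (CellTiter 96 AQueous One Solution) following the maker's protocol. Cell viability is expressed as a fraction of the DMSO control.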

A further assay deals with TOV-21G. The assay is described as above. Conditions: 10 µM; 48 h. Put shortly:
as §1

Values joined by “and” are separate entries in the source; they are usually repeats but may differ in a detail not shown here. Equal values may be shown once. ± gives the standard deviation of the averaged measurements.

Turning to `CC[C@@]1([C@@H]2O[C@@H]([C@H]3O[C@@](O)(CO)[C@H](C)C[C@@H]3C)C[C@@H]2C)CC[C@H]([C@]2(C)CC[C@]3(C[C@H](O)[C@@H](C)[C@@H]([C@@H](C)[C@@H](OC)[C@H](C)C(=O)O)O3)O2)O1` [Monensin], the values for the cell viability in the assay on ES2 and with TOV-21G were 0.419 and 0.368, respectively.

As for `C[C@@]1(CO)[C@H](O)CC[C@@]2(C)[C@H]1CC[C@H]1C[C@@H]3C[C@@]12CC[C@]3(O)CO` [Aphidicolin], the cell viability with ES2 was 0.419; in the assay with TOV-21G it was 0.869.

With `C=C(C)[C@H]1Cc2c(ccc3c2O[C@@H]2COc4cc(OC)c(OC)cc4[C@@H]2C3=O)O1` [Rotenone], the cell viability with ES2 came out at 0.491; in the assay on TOV-21G, 0.666.

In the case of `CC1=C2C(=O)[C@H]3[C@@H](CC=C4C[C@@H](O)CC[C@@]43C)[C@@H]2CC[C@]12O[C@@H]1C[C@H](C)CN[C@H]1[C@H]2C` [Jervine], the cell viability with ES2 came out at 1.04; with TOV-21G it was 1.64.

`C/C(O)=C(\C#N)C(=O)Nc1cc(Br)ccc1Br`: the cell viability in the assay on ES2 came to 1.06 ± 0.013; in the assay on TOV-21G, 1.34 ± 0.19.

With `CC[C@H]1/C=C/C=C/C[C@@H](C)[C@H](O)[C@@](C)(O)C(=O)[C@@H](C)[C@H](O)[C@@H](C)C(=O)[C@@H](C)[C@H](O)[C@@H](C)/C=C/C(=O)O[C@@H]2[C@H](C)[C@H](CC1)O[C@]1(CC[C@H](C)[C@H](C[C@@H](C)O)O1)[C@H]2C` [Oligomycin], the values for the cell viability with ES2 and with TOV-21G were 0.67 and 0.535, respectively.

On to `C[C@H]1CCC/C=C/[C@@H]2C[C@H](O)C[C@H]2[C@H](O)/C=C/C(=O)O1` [brefeldin A], for which the cell viability in the assay with ES2 worked out at 0.355; with TOV-21G, 0.407.

In the case of `CC(=O)N[C@H]1[C@@H](O[C@@H]2O[C@H](CC(O)[C@H]3O[C@@H](n4ccc(=O)[nH]c4=O)[C@H](O)[C@@H]3O)[C@H](O)[C@H](O)[C@H]2NC(=O)/C=C/CC(C)C)O[C@H](CO)[C@@H](N)[C@@H]1O` (some centres undefined) [Tunicamycin], the cell viability worked out at 1.19 in the assay on ES2 and 1.03 in the assay with TOV-21G.

As to `CC(C)[C@@H]1NC(=O)[C@H](C)OC(=O)[C@@H](C(C)C)NC(=O)[C@@H](C(C)C)OC(=O)[C@H](C(C)C)NC(=O)[C@H](C)OC(=O)[C@@H](C(C)C)NC(=O)[C@@H](C(C)C)OC(=O)[C@H](C(C)C)NC(=O)[C@H](C)OC(=O)[C@@H](C(C)C)NC(=O)[C@@H](C(C)C)OC1=O` [Valinomycin], the cell viability was determined as 0.482 with ES2 and 0.355 in the assay with TOV-21G.

With `CO[C@@H]1C[C@@H](C[C@H]2CC[C@H](C)[C@H]([C@@H](C)C(=O)O)O2)O[C@]2(O[C@](C)([C@H]3CC[C@@](C)([C@@H]4O[C@@H]([C@H]5O[C@@](O)(CO)[C@H](C)C[C@@H]5C)C[C@@H]4C)O3)C[C@H]2C)[C@@H]1C` [Nigericin], the cell viability in the assay with ES2 is 0.437; in the assay on TOV-21G, 0.344.

For `Cc1sc2c(c1C)C(c1ccc(Cl)cc1)=N[C@@H](CC(=O)OC(C)(C)C)c1nnc(C)n1-2`, the cell viability came out at 0.502 in the assay on ES2 and 0.305 in the assay on TOV-21G.

On to `C[C@@H]1C[C@@H]([C@H](O)CC2CC(=O)NC(=O)C2)C(=O)[C@@H](C)C1` [Cycloheximide], for which the results for the cell viability in the assay on ES2 and in the assay with TOV-21G were 0.547 and 0.373, respectively.

On to `O=C1C2CCN(CC2)C1(CO)CO`, for which the cell viability in the assay with ES2 is 1.01; in the assay with TOV-21G it was 1.1.

As to `C=C1[C@@H](C)[C@H]2[C@H](Cc3ccccc3)NC(=O)[C@]23[C@H](OC(C)=O)/C=C/[C@@](C)(O)C(=O)[C@@H](C)C/C=C/[C@H]3[C@@H]1O` [Cytochalasin D], the values for the cell viability with ES2 and with TOV-21G were 0.498 and 0.472, respectively.

`C[C@@]12C(=O)OC(=O)[C@]1(C)[C@H]1CC[C@@H]2O1` [Cantharidin]: the cell viability with ES2 amounted to 0.495; with TOV-21G, 0.403.

As to `C[C@]12CCC(=O)C(O)=C1CC[C@@H]1[C@@H]2CC[C@]2(C)C(=O)CC[C@@H]12` [Formestane], the cell viability in the assay with ES2 was found to be 1.11; with TOV-21G, 1.32.

As for `COC[C@H]1OC(=O)c2coc3c2[C@@]1(C)C1=C(C3=O)[C@@H]2CCC(=O)[C@@]2(C)C[C@H]1OC(C)=O` [Wortmannin], the cell viability is 0.956 ± 0.059 with ES2 and 0.6 ± 0.027 in the assay on TOV-21G.

Turning to `CNc1ccc2oc(C[C@H]3O[C@@]4(CC[C@H]3C)O[C@H]([C@H](C)C(=O)c3ccc[nH]3)[C@H](C)C[C@H]4C)nc2c1C(=O)O`, the results for the cell viability in the assay with ES2 and in the assay with TOV-21G were 0.425 and 0.284, respectively.

In the case of `CN[C@@H]1C[C@H]2O[C@@](C)([C@@H]1OC)n1c3ccccc3c3c4c(c5c6ccccc6n2c5c31)C(=O)NC4` [Staurosporine], the values for the cell viability in the assay with ES2 and in the assay with TOV-21G were 0.301 and 0.239, respectively.

For `O=C(O)c1nn(Cc2ccc(Cl)cc2Cl)c2ccccc12` [Lonidamine], the cell viability in the assay on ES2 was determined as 0.925; with TOV-21G, 1.09.

With `COC(=O)C1(OC)CC2OC1(C)n1c3ccccc3c3c4c(c5c6ccccc6n2c5c31)C(=O)N(C)C4` (centres undefined), the cell viability was 1 and 1.11 in the assay on ES2; 0.914 and 1.01 in the assay with TOV-21G.

As for `CC(C)(O)/C=C/C(=O)[C@](C)(O)[C@H]1[C@H](O)C[C@@]2(C)[C@@H]3CC=C4[C@@H](C=C(O)C(=O)C4(C)C)[C@]3(C)C(=O)C[C@]12C` [Cucurbitacin I], the cell viability in the assay with ES2 stood at 0.393; in the assay on TOV-21G it was 0.328.
